# Measurements reported in ChEMBL document CHEMBL5308541, “MAIP: An Open-Source Tool to Enrich High-Throughput Screening Output and Identify Novel, Druglike Molecules with Antimalarial Activity” (ACS Med Chem Lett, 2023).
# The campaign covered roughly 4,800 compounds. About 410 (8.5%) showed an effect of 50% or more. The full list was thinned out, with strong results kept by preference.
# System: Plasmodium falciparum
# Assay: Confirmatory screen in NF54 pLDH assay, in single point, at 2uM, 72h
# Format: functional, Erythrocyte
# Settings: timepoint 72 hour
row,Compound,% Inhibition
1,Fc1ccc(N2CC[C@H](CN3CCC(c4c[nH]c5ccccc45)(c4c[nH]c5ccccc45)CC3)C2)cc1,102%
2,CN1C2CCC1CC(OC(=O)C1CCC(C(=O)OC3CC4CCC(C3)N4C)(c3ccccc3)c3ccccc31)C2 (stereo unspecified),63%
3,O[C@@H](CNCc1ccc2c(c1)CCO2)c1ccc(F)c(F)c1,74%
4,CN1CCC(N(C)c2ccccc2CNC[C@@H](O)c2cccc(Cl)c2)CC1,17%
5,CC(C)(C)c1ccc(CNC[C@H](O)c2ccc(F)cc2F)cc1,91%
6,CN1CCN(c2ccc(C(F)(F)F)cc2NCc2cnc[nH]2)CC1,92%
7,COc1ccc(CCNCc2ccc3[nH]cnc3c2)c(Cl)c1,48%
8,CCN(C(C)=O)c1nc(CN2CC=C(c3c[nH]c4cc(F)ccc34)CC2)cs1,20%
9,CN(C)CC12CNCC1CN(c1ccnc3cc(Cl)ccc13)C2 (stereo unspecified),97%
10,Oc1ccc(C2=CCN(Cc3cccc4[nH]ccc34)CC2)cc1,38%
11,CCCOc1cncc(-c2ccc3c(c2)CNCC3)c1,8%
